From PubChem BioAssay (EPA / NIEHS)
Results filed as inconclusive are left out. Calls of active or inactive are those of the source. Rule for the calls: active = hit-call score of the fitted dose curve at least 0.9, where 1 is the maximum; inconclusive = response in the unintended direction; inactive = score below 0.9.

biological target: Nuclear receptor subfamily 1 group I member 2 (Homo sapiens) (UniProt O75469); experiment: ATG_PXR_TRANS: Attagene TRANS-FACTORIAL HepG2 Assay for human Pregnane X Receptor (PXR) (AID 2283008)
Method: ATG_TRANS is a cell-based, multiplexed-readout assay that uses HepG2, a human liver cell line, with measurements taken at 24 hours after chemical dosing in a 24-well plate.ATG_PXR_TRANS is one of 30 assay component(s) measured or calculated from the ATG_TRANS assay. It is designed to make measurements of mRNA induction, a form of inducible reporter, as detected with fluorescence intensity signals by Reverse transcription polymerase chain reaction (RT-PCR) and Capillary electrophoresis technology.Data from the assay component ATG_PXR_TRANS was analyzed into 1 assay endpoint. This assay endpoint, ATG_PXR_TRANS, was analyzed in the positive analysis fitting direction relative to DMSO as the negative control and baseline of activity. Using a type of inducible reporter, measures of mRNA for gain-of-signal activity can be used to understand the reporter gene at the transcription factor-level as they relate to the gene NR1I2. Furthermore, this assay endpoint can be referred to as a primary readout, because this assay has produced multiple assay endpoints where this one serves a reporter gene function. To generalize the intended target to other relatable targets, this assay endpoint is annotated to the nuclear receptor intended target family, where the subfamily is non-steroidal.
Human liver HepG2 cells are transiently transfected with multiple reporter transcription units (MRTUs) in 6-well plates using FuGene 6 reagent (Roche; 3 ml FuGene/1 mg DNA). The MRTU constructs are regulated by a cis-regulating element (promoter). […] A major difference between the CIS and TRANS system is that in CIS activities of endogenous TFs are measured, whereas the TRANS assay evaluates changes in activities of exogenous, chimeric NR-Gal4 proteins. […] At the end of 24 hour incubation, total RNA was isolated using TriZol reagent (Invitrogen). The isolated RNA is then reverse-transcribed using oligo(dT) primer and Mo-MLV reverse transcriptase (Invitrogen) with DNAse I (Ambion) treatment for 30 min. The one-tenth of the produced cDNA was amplified by PCR using Taq DNA polymerase (Invitrogen) and two reporter sequence-specific primers. The PCR products were fluorescently labeled by primer extension with 6-arboxyfluorescein (6-FAM) 5'-labeled reporter sequence-specific primer (2 min at 95 C, 20 s at 68 C and 10 min at 72 C) and these products were digested with 5U of HpaI (New England Biolabs) for 2h at 37 C. The fragments were purified using Qiaquick PCR columns (Qiagen), analyzed on an ABI 3130xL genetic analyzer (Applied Biosystems) with peak positions identified by using a set of X-rhodamine (ROX)-labeled MapMarker1000 molecular weight standards (BioVentures). The raw capillary electrophoresis data was processed using Attagraph software (Attagene).

Chain of Nuclear receptor subfamily 1 group I member 2 (Homo sapiens) (O75469 whole entry, looked up): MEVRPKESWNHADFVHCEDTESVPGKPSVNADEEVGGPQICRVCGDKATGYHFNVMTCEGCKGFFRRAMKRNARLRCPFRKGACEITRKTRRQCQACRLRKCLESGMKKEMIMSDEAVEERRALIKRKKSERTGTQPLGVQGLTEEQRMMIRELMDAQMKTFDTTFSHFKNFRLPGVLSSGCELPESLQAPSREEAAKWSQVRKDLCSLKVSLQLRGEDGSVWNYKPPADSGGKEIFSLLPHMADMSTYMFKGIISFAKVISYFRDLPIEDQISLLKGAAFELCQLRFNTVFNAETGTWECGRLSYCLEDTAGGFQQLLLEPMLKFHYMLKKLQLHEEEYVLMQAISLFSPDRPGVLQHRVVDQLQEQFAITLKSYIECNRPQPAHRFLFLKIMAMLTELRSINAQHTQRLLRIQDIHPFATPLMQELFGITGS

outcome, inactive:
COC(=O)c1cc(Cl)ccc1[N+](=O)[O-]
OC1OCCOC1O (stereo not given)
CCCCCCCC(C)=O
O=C1CCCCCCCCCCCCCCCO1
Cc1ccccc1C
CC[C@H]1OC(=O)[C@H](C)[C@@H](O[C@H]2C[C@@](C)(OC)[C@@H](O)[C@H](C)O2)[C@H](C)[C@@H](O[C@@H]2O[C@H](C)C[C@H](N(C)C)[C@H]2O)[C@](C)(O)C[C@@H](C)C(=NOCOCCOC)[C@H](C)[C@@H](O)[C@]1(C)O
CCOC(=O)NNc1nncc2ccccc12
Cc1cccc(N)n1
CC(=O)CC(N)=O
COc1cc(C)ccc1C(C)C
CCCCCCCCCCOC(C)=O
CC1(C)[C@H]2CC[C@]1(C)C(=O)C2
CO[Si](OC)(OC)c1ccccc1
O=C1c2ccccc2C(=O)C1c1nc2ccccc2c(Br)c1O
COc1cc(NC(=O)CC(C)=O)c(OC)cc1Cl
c1cc(N(CC2CO2)CC2CO2)ccc1OCC1CO1 (stereo not given)
CCN(CC#N)c1cccc(C)c1
CCCCCCCCCCOS(=O)(=O)O
CC1(C)O[C@@H]2C[C@H]3[C@@H]4C[C@H](F)C5=CC(=O)C=C[C@]5(C)[C@@]4(F)[C@@H](O)C[C@]3(C)[C@]2(C(=O)CO)O1
CCCC(C)CCC(C)=O (stereo not given)
c1c[nH]cn1
C=CC(=O)OCCOC1C2CCC1C1CC=CC12 (stereo not given)
COC(=O)c1ccccc1OC
CCCCCCCC/C=C\CCCCCCCC(=O)O
Cc1cc(=O)n(-c2ccccc2)n1C
CCCCCCCCCCCCCCCC[n+]1ccccc1

AC50, active:
C=C(C)c1cccc(C(C)(C)N=C=O)c1 0.0915 µM
CCC(Cc1ccccc1)(C(=O)c1ccc(N2CCOCC2)cc1)N(C)C (stereo not given) 2.42 µM
C1=Cc2ccccc2C1 6.06 µM
Cc1cc(O)c(Cl)c(C)c1Cl 26.4 µM
C=CC(C)(CCC=C(C)C)OC(=O)CC(C)C (stereo not given) 11.8 µM
O=S(=O)(Oc1ccc(Cl)cc1Cl)c1ccccc1 2.19 µM
CC(C)C1=CC2=CC[C@@H]3[C@](C)(CCC[C@@]3(C)C(=O)O)[C@H]2CC1 1.55 µM
CCCCC/C=C\C/C=C\CCCCCCCC(=O)OC 47.6 µM
CCOC(=O)c1ccc(N(C)C)cc1 27.5 µM
C=C(C)[C@@H]1CCC2=CCC[C@@H](C)[C@]2(C)C1 2.72 µM
CCCCCCCCCCC=CC#N 29.9 µM
CCOc1nc(F)cc2nc(S(=O)(=O)Nc3c(Cl)cccc3C(=O)OC)nn12 7.06 µM
C=C1C2CCC(C2)C1(C)C (stereo not given) 18.9 µM
CC(C)=CCC/C(C)=C\C#N 29.3 µM
